Measurements from the supplement of paper PMC10338343.
± gives the standard deviation. The full ranking holds about 8,200 sequences; the median of “pre-steady-state target cleavage rate” is about 0.024, and the highest 2% start at about 1.3. The list comes from a sample in which the highest values are over-represented; it also holds similar and randomly drawn sequences.

Test system: MIWI (PIWIL1) piRISC loaded with L1MC piRNA (30 nt)
Test: pre-steady-state target cleavage rate (min^-1); MIWI and MILI are mouse PIWI proteins and EfPiwi is from a freshwater sponge; tags in brackets are library labels; higher = faster piRNA-guided slicing of the target
Conditions: guide: L1MC piRNA 5'p-UAACUAAAUACUAUGCAAGCUGUAGGUCCU
Method: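 Cleave-'n-Seq: a library of target RNAs (target site embedded in constant flanks, ACAGCATTCCGCGTTAGTGATATCCG... 5' flank; DNA-blocked outside the site) at 0.1 nM was incubated with 1 nM active mouse MILI or MIWI piRISC (synthetic 5'-monophosphorylated piRNA guide) with or without 500 nM mouse GTSF1 at 33 °C for 1 min to 16 h. Uncleaved targets were sequenced and normalised to non-target controls, and the pooled three trials were fitted to a burst-and-steady-state model to give the pre-steady-state cleavage rate (min^-1; k3 is constrained to at most 1e-4). Sequence is the target site only; target names encode pairing extent (gX:gY) and contiguous / 1-mismatch / 2-mismatch / bulge geometry. Fits with R² ≤ 0 are excluded.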

[1] = auxiliary factor: 500 nM mouse GTSF1
[2] = auxiliary factor: none (no GTSF1)

Sequence	pre-steady-state target cleavage rate [1]	pre-steady-state target cleavage rate [2]
UCCUGCUUCAGCUUGCAUAGUAUUUAGUAA	0.537 ± 0.036	0.0275 ± 0.0068
UCCUGGUACAGCUUGCAAAGUAUUUAGUUA	0.711 ± 0.046	0.0405 ± 0.0074
UCCUGCUACAGUCUUGCAUAGUAUUUAGUUA	0.643 ± 0.033	0.0274 ± 0.005
AGGACCUACAGCUUGCUUAGUAUAUAGUUA	0.762 ± 0.071	0.0291 ± 0.0082
UCCUGGAACACCUUGCAUAGUUUUUAGUUA	0.148 ± 0.023	0.0142 ± 0.0044
UCGACCUACAGCUUGCAAGUAUUUAGUUA	0.427 ± 0.038	0.00682 ± 0.0023
UCCUGGUACAGCUUGCAAAGUAUUAAGUUA	0.35 ± 0.049	0.0147 ± 0.0043
UCCACGUACAGCUUGCAUAGUAUUUAGUUA	1.35 ± 0.047	0.0658 ± 0.0097
AGGACCUACGAGCUUGCAUAGUAUUUAGUUA	0.726 ± 0.086	0.0555 ± 0.014
UCCUGGAUGUGCUUGCAUAGUAUUUUAGUUA	0.128 ± 0.018	0.021 ± 0.0069
UGGACCUACAGCUUGCAUAGUAUUAAGAUA	0.174 ± 0.028	0.00558 ± 0.0024
AGGACCUAGAGCUUGCAUAGUAUUUUCAAA	0.0396 ± 0.013	–
UCCUCCUACAGCUUGCAUAGUAUAAUGUUA	0.346 ± 0.027	0.0146 ± 0.0024
UCGAGCUACAGCUUGCAUAGUAUUUAGUUA	1.41 ± 0.062	0.0832 ± 0.014
UCGACCUACAGCUUGGAUAGUAUUUAGAUA	0.444 ± 0.05	0.0181 ± 0.0047
UCCUCCUUCAGCAUGCAUAGUAUUUAGUUA	1.01 ± 0.043	0.0155 ± 0.0034
UGGACGUACAGCUUGGAUAGUAUUUAGUUA	1.4 ± 0.054	0.0597 ± 0.01
UCCUGGAUCAGCUUGCAUAGUAUAUAGUAA	0.458 ± 0.054	0.0134 ± 0.0052
UGGACCUACAACUUGCAUAGUAUUUAGUUA	1.5 ± 0.062	0.08 ± 0.013
UCCACCUACGCUUGCAUAGUAUUUAGUUA	0.998 ± 0.04	0.0451 ± 0.0077
UCCACCUCAGCUUGCAUAGUAUUUAGUUA	0.878 ± 0.07	0.0436 ± 0.0088

Sequence	pre-steady-state target cleavage rate [1]	pre-steady-state target cleavage rate [2]
UCCUGGAUGUCCUUGCAUAGUUUUUACUUA	0.00583 ± 0.0041	–
UCGACCUACAGGUUGCAUACUAUUUAGUUA	0.273 ± 0.018	0.0207 ± 0.004
UGGACGAACAGCUUGCAUAGUAUUUAGUUA	1.17 ± 0.036	0.0856 ± 0.015
UCCUCCUACAGCUUGCAUAGUAAUUAGUAA	0.347 ± 0.039	0.0074 ± 0.0022
UCCACCUACAGCUUCGCAUAGUAUUUAGUUA	0.911 ± 0.056	0.0118 ± 0.0027
UCCUGGAUGAGGUUGCAUAGUAUUUAGUUA	0.274 ± 0.022	0.00581 ± 0.0018
UCGACCAACAGCUUGCAUAGUAAUUAGUUA	0.972 ± 0.041	0.0305 ± 0.0074
UCCACCGACAGCUUGCAUAGUAUUUAGUUA	1.04 ± 0.043	0.0616 ± 0.011
AGGACCUACAGCUUGUAUAGUAUUUAGUUA	1.6 ± 0.061	0.0803 ± 0.015
UCGACGUACAGCUUGCAUUGUAUUUAGUUA	0.883 ± 0.027	0.0351 ± 0.0076
UCCUGGAACAGCUUGCAUAGCUAUUUAGUUA	0.0102 ± 0.0047	–
UCGACCUACAGCUUGCAUAGUAUUUAGUA	0.778 ± 0.039	0.0159 ± 0.0051
AGGACCUACAGCGUUGCAUAGUAUUUAGUUA	1.21 ± 0.086	0.0748 ± 0.015
UCGUCCUACAGCUUGCAUAGUAAUUAGUUA	0.874 ± 0.027	0.0282 ± 0.006
AGGAGCUACAGCUUGGAUAGUAUUUAGUUA	1.17 ± 0.081	0.0558 ± 0.0094
UCCUCCAACAGCUUGGAUAGUAUUUAGUUA	1.3 ± 0.053	0.0527 ± 0.0092
UCGUCCAACAGCUUGCAUAGUAUUUAGUUA	1.4 ± 0.044	0.0771 ± 0.014
UCCUCCCACAGCUUGCAUAGUAUUUAGUUA	1.15 ± 0.04	0.0641 ± 0.012
UCGUCCUACAGCUUGCAAAGUAUUUAGUUA	1.3 ± 0.032	0.0388 ± 0.0068
UCCAACUACAGCUUGCAUAGUAUUUAGUUA	0.646 ± 0.038	0.0478 ± 0.0076
AGCUCCUACAGCUUGCAUAGUAUUUAGUUA	1.37 ± 0.053	0.0847 ± 0.013

Sequence	pre-steady-state target cleavage rate [1]	pre-steady-state target cleavage rate [2]
UCCUGCUACACGAUGCAUAGUAUUUAGUAA	0.396 ± 0.032	–
UCCUCCUUCAGCUUGCUUAGUAUUUAGUUA	1.31 ± 0.054	0.0243 ± 0.0053
AGGUCCUACAGCUUGCAUAGUAUUUAGUAA	0.77 ± 0.055	0.0647 ± 0.012
UCCUGCAACAGCUAGCAUAGUAUUUAGUUA	1.12 ± 0.047	0.0185 ± 0.004
UGGACCUAGCAGCUUGCAUAGUAUUUAGUUA	1.59 ± 0.13	0.0734 ± 0.014
UCGACCUACAGCUUGCAUAGUAUUUAGUAA	1.15 ± 0.061	0.0683 ± 0.014
AGCACCAACAGCUUGCAUAGUAUUUAGUUA	1.03 ± 0.058	0.0664 ± 0.011
UCGUCGUACAGCUUGCAUAGUAUUUAGUUA	1.31 ± 0.067	0.0685 ± 0.012
UCCUGGAACAGCUUGCAAAGUAAUUAGUUA	0.545 ± 0.038	0.0139 ± 0.0055
AGGAGCUACAGCUAGCAUAGUAUUUAGUUA	1.28 ± 0.076	0.0359 ± 0.0079
UCCUGGAACAGCUUGCAUAGUAUUUAGUAA	0.685 ± 0.046	0.0337 ± 0.0083
UCCUGCUACAGCUUGCAUAGUAUUUAGUUG [g2:g25:cont:t1G]	0.229 ± 0.019	0.0367 ± 0.0072
UCGUCCUUCAGCUUGCAUAGUAUUUAGUUA	1.41 ± 0.038	0.0596 ± 0.01
ACGACGUACAGCUUGCAUAGUAUUUAGUUA	1.55 ± 0.071	0.077 ± 0.013
UCCUGGAGCAGCUUGCAUAGUAUUUAGUUA	1.13 ± 0.044	0.0692 ± 0.013
AGGACCUACAGCUGUGCAUAGUAUUUAGUUA	1.29 ± 0.063	0.0583 ± 0.012
UCCUGCUACAGCUUGCAUUAGUAUUUAGUUA	0.0188 ± 0.0083	–
UGGAGGUACAGCUUGCAUAGUAUUUAGUAA	0.794 ± 0.065	0.0463 ± 0.0071
UGGACCUACAGCUUGCAUAUUAUUUAGUUA	1.71 ± 0.12	0.0442 ± 0.0088
AGAGACCUACAGCUUGCAUAGUAUUUAGUUA	1.46 ± 0.067	0.091 ± 0.017
